Compound activity (PubChem)
SF1 inhibitor – inhibitors of human SF-1, primary screen, cell-based, CHO-K1, Gal4-SF-1 LBD, luciferase luminescence | CHO-K1 Gal4-SF-1 LBD luciferase reporter | inhibition, % at 10 µM | 65,000 tested, 0.55% active;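 active means inhibition above the mean inhibition of all tested compounds plus 3 SD, cut at about 48% in these data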;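 further: 0% = SF-1 transfected cells with DMSO and 100% = mock-transfected cells lacking SF-1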
Target sequence (Q13285 whole entry, looked up, the tested form may be a part): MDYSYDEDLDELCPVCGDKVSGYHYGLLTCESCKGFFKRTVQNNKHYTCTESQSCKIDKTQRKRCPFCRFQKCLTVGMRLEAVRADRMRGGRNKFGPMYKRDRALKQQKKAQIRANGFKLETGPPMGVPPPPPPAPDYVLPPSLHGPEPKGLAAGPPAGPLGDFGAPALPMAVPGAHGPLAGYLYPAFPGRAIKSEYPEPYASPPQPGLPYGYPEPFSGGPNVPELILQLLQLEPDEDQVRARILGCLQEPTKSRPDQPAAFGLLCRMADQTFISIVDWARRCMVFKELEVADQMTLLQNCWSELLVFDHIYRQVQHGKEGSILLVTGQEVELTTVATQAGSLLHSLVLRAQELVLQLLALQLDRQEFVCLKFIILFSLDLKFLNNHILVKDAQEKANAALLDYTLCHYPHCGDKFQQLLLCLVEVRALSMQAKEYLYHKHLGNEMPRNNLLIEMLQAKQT
Numbers without * were called inactive. The entries come from a sample that favours hits as a whole.

SMILES	SF1 inhibitor
CCOc1cccc(-c2nnc(SCC(=O)Nc3ccc(OC)c(OC)c3)n2N)c1	10.7
O=C(NCc1nnc(SC/C=C/c2ccccc2)o1)c1ccco1	10.0
COc1ccc(-c2nnc(SCC(=O)c3cc(C)n(Cc4cccs4)c3C)o2)cc1	11.5
O=C(Nc1ccc2c(c1)OCCO2)c1c(F)cccc1F	-56.1
CN(C)S(=O)(=O)c1ccc(C(=O)Nc2ccc(CN3CCCC3)cc2)cc1	11.1
COCCn1c(C)cc(C(=O)COC(=O)c2n[nH]c3ccccc23)c1C	66.6*
CC(=O)/C=C(\C)Nc1ccc(-c2cnc(-c3ccccc3)o2)cc1	-56.7
CCOC(=O)c1ccccc1NC(=O)c1ccc(NS(C)(=O)=O)cc1	-3.3
O=C(NCCN1CCOCC1)C1CCC(=O)N1C1CCCCC1 (centres undefined)	11.0
CCCOc1ccc(-c2nnc(-c3ccco3)o2)cc1	64.2*
COc1ccccc1-c1nc(-c2ccncc2)no1	-9.5
COc1ccc2c(c1)c(C(=O)CNc1nc(C)cs1)c(C)n2C	6.2
CCOCCCN(C(=O)c1ccco1)C(C(=O)NC1CCCC1)c1cccc(OC)c1OC (centres undefined)	10.0
COc1cccc2cc(NC(=O)C3CCCCC3)c(=O)oc12	-65.9
COc1cc(CSc2nnnn2-c2ccc(C)cc2)cc(OC)c1OC	62.0*
CCOC(=O)c1nc2nc(C)c(Cl)c(=O)n2[nH]1	7.4
CCOc1ccc(C)cc1S(=O)(=O)Nc1cccnc1	-12.0
CCOC(=O)N1CCN(C(=O)CN(C)S(=O)(=O)c2ccc(OC)c(OC)c2)CC1	-0.2
Fc1cccc(NCc2cn3ccccc3n2)c1	-71.7
CCc1nnc2c3cnn(-c4ccc(C)c(C)c4)c3ncn12	-57.6
CCCC(=O)Nc1cccc(C(=O)Nc2nccs2)c1	-21.5
COc1ccccc1NC(=O)c1cnc2n(c1=O)CCS2	-28.7
Cc1nc2sc(C(c3ccco3)N3CCC(Cc4ccccc4)CC3)c(O)n2n1 (centres undefined)	-11.6
COc1ccc(Nc2nc(C)c3ccccc3n2)cc1	-98.7
COCCn1c(C2CCCCC2)nc2sc3ccccc3c(=O)c2c1=O	-1.9
SMILES	SF1 inhibitor
Cc1occc1C(=O)Nc1ccc2c(c1)OCO2	-53.4
Cc1ccc(CNc2nc3ccccc3s2)s1	61.4*
CCCCCOC(=O)c1[nH]c2c(c1C)C(=O)CC(c1ccco1)C2 (centres undefined)	57.4*
Cc1cc(N2CCN(c3nc4ccccc4s3)CC2)n2ncnc2n1	55.4*
Nc1c(C(=O)NC2CCCC2)sc2nc(-c3cccs3)ccc12	-59.7
CCOC(=O)c1c(N)sc(C(=O)Nc2ccc3c(c2)OCO3)c1C	52.7*
COc1ccc(CCNS(=O)(=O)c2ccccc2)cc1OC	13.0
Cc1ccc(-c2csc3n[nH]c(=S)n23)cc1	-0.2
COC(=O)CCC(=O)Nc1ccc(S(=O)(=O)N2CCCCCC2)cc1	1.7
Cc1cc(C)n(-c2nc(NC(C)(C)C)nc(NC(C)(C)C)n2)n1	52.7*
COc1ccc(N2C(=O)CC(c3ccc(OC(C)C)cc3)C2=O)cc1 (centres undefined)	1.4
COc1cccc2c1C(=O)c1c(O)c3c(c(O)c1C2=O)C[C@@](O)(C(=O)CO)C[C@@H]3O[C@H]1C[C@H](N)[C@H](O)[C@H](C)O1	79.8*
Cc1nc2ccc(NC(=O)Cn3cnc4c3c(=O)n(C)c(=O)n4C)cc2s1	3.1
CCN(C1CCCCC1)S(=O)(=O)c1ccc(S(=O)(=O)NCc2ccncc2)cc1	52.3*
COCCn1c(C)cc(C(=O)CSc2nc3ccccc3c(=O)[nH]2)c1C	-8.5
CC1CCN(C(=O)C2Cc3ccccc3CN2S(=O)(=O)c2ccc(F)cc2)CC1 (centres undefined)	-6.4
Cc1csc(NC(=O)Cc2nn(C)c(=O)c3ccccc23)n1	54.1*
COc1cccc(C(=O)Nc2cccc(-c3nnc(-c4ccccc4)o3)c2)c1	-92.1
Cc1nn(-c2ccccc2)c2sc(C(=O)OC3CCOC3=O)cc12 (centres undefined)	15.8
O=C(O)c1ccccc1C1=Nc2ccc(O)cc2Oc2cc(O)ccc21	11.5
CCOc1cccc(C(=O)Nc2cccc(-c3nnc(-c4ccc(C)cc4)o3)c2)c1	11.0
Cc1cccc(-n2ncc3c(N4CCOCC4)ncnc32)c1	64.6*
O=C(OC(C(=O)NCc1cccs1)c1ccccc1Cl)c1ccco1 (centres undefined)	9.5
COc1cc(NS(=O)(=O)c2ccc(C)cc2)c2ncccc2c1	94.3*
Cc1csc(SCC(=O)c2cc(C)n(Cc3cccs3)c2C)n1	60.1*
SMILES	SF1 inhibitor
COc1cccc(NC(=O)CSc2ccc3nnc(-c4ccncc4)n3n2)c1	12.7
Cc1ccc(Nc2nc(CSc3nnnn3-c3ccccc3)cs2)cc1	5.9
COC(=O)c1ccc(CSc2nc3c(c(=O)n2-c2ccc(Br)cc2)SCC3)o1	6.9
COc1ccc(NC(=O)N2CCCC(c3nc(-c4ccc(C(C)C)cc4)no3)C2)cc1 (centres undefined)	59.1*
COC(=O)COc1ccc(S(=O)(=O)NCc2ccncc2)cc1	17.3
COc1ccc(NC2=Nc3ccccc3CC2)cc1	-57.6
COC(=O)C1=[N+]([O-])OC(C(=O)OC)C1c1c[nH]c2ccccc12 (centres undefined)	5.2
COc1cccc(NC(=O)N2CCC(N3CCCCC3)CC2)c1	21.2
CC1(C)CC(=O)C(CC2=C(O)CC(C)(C)CC2=O)=C(O)C1	-3.4
Cc1ccnc(SCC(=O)Nc2sc3c(c2C#N)CCCC3)n1	76.0*
CCOC(=O)c1c(C)[nH]c(C(=O)COC(=O)C2CC2C)c1C (centres undefined)	-53.5
COc1ccc(-c2cc(C(F)(F)F)nc(N3CCN(c4ccccc4)CC3)n2)cc1OC	-12.0
O=C(Cn1cnc2c(oc3ccccc32)c1=O)c1ccccc1	-61.3
Cc1cc(NS(=O)(=O)c2ccccc2)n(-c2ccccc2)n1	1.2
CSC1=C(C#N)C(C)C2=C(CC(C)(C)CC2=O)N1 (centres undefined)	-3.2
CCOC(=O)CNC(=O)CNC(=O)c1ccc(OCC(C)C)cc1	-5.7
Cc1ccc(S(=O)(=O)Nc2nc(C)cc(NCCN)n2)cc1	-7.9
O=C(COc1ccc(Cl)cc1Cl)NC1CCSC1=O (centres undefined)	-57.9
COc1ccccc1N1CCN(C(=O)C2C3C=CC4(CN(Cc5ccccc5Cl)C(=O)C24)O3)CC1 (centres undefined)	17.2
CCn1cnc2c1c(=O)n(CC(=O)Nc1cc(C)on1)c(=O)n2Cc1ccccc1	-0.5
C=CCNC(=O)NS(=O)(=O)c1ccc(C)cc1	4.1
COc1cc(C2C(C#N)=C(N)Oc3cc(N(C)C)ccc32)cc2c1OCO2 (centres undefined)	59.0*
CCOC(=O)Cn1c(=O)c2c(nc(Br)n2Cc2ccc(Cl)cc2)n(C)c1=O	0.0
O=C1CC(NCCN2CCOCC2)C(=O)N1Cc1ccc(N2CCCC2=O)cc1 (centres undefined)	-3.6
CCCC(=O)N1CCN(c2ccc(NC(=O)c3cc4ccccc4o3)cc2Cl)CC1	48.2*
SMILES	SF1 inhibitor
O=C1c2ccccc2C(=O)C1c1nccc2ccccc12	59.8*
CC(C)c1nnc(NC(=O)C2CCN(c3nc4ccccc4s3)CC2)s1	-17.5
Cc1ccc(S(=O)(=O)N(Cc2nccn2C)C(C)C)cc1	8.9
CC(C)c1nnc(NC(=O)c2cnccn2)s1	-50.7
COC(=O)CSc1nnc(-c2ccncc2)n1N	0.2
CCOC(=O)c1sc(NC(=O)c2cc3c(C)nn(-c4ccccc4)c3s2)nc1C	7.6
C=CCn1c(=O)[nH]c2cc(C(=O)N3CCN(c4ccc(C(C)=O)cc4)CC3)ccc2c1=O	-14.5
OC(COCC1COc2ccccc2O1)CN1CCN(c2ccccn2)CC1 (centres undefined)	3.2
COCCN(C(=O)Nc1ccccc1)c1ccccc1C	-4.6
O=C(Nc1ccc2c(c1)OCO2)c1c(Cl)nc2sccn12	-66.1
